From PubChem
miR122 inh: activators of miR-122 sensor in Huh7 cells; actives 0.14% (n = 340,000); activation, % at 12.5 µM; Huh7 psiCHECK-miR122 Renilla luciferase sensor, 48 h; AID 623901;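 active means mean activation of 30% or more, with every replicate also reaching 30%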;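 further: 0% = median of neutral control wells and 100% = median of positive control wells; higher luciferase signal means stronger suppression of miR-122 activity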
The depositor's hits bear a star. This excerpt belongs to a sample that is enriched for hits.

SMILES | miR122 inh
C[C@@H]1CN([C@H](C)CO)C(=O)c2cc(-c3ccc(F)cc3)cnc2O[C@H]1CN(C)C(=O)c1cccnc1 | -8
CNC[C@@H]1Oc2cc(C#C[C@H](C)O)ccc2S(=O)(=O)N([C@H](C)CO)C[C@H]1C | 1
Cc1cccc(NC(=O)Nc2ccc3c(c2)C(=O)N(C)[C@@H]2CC[C@@H](CC(=O)NCc4ccccc4Cl)O[C@H]2CO3)c1 | 55*
COCC(=O)N(C)C[C@@H]1Oc2ncc(C#Cc3ccncc3)cc2C(=O)N([C@@H](C)CO)C[C@H]1C | -1
C[C@@H]1CN([C@H](C)CO)S(=O)(=O)c2ccc(-c3ccccc3)cc2O[C@@H]1CN(C)Cc1cncnc1 | -9
CC(C)CC#Cc1ccc2c(c1)O[C@@H](CN(C)C(=O)NC1CCCC1)[C@@H](C)CN([C@H](C)CO)S2(=O)=O | -7
C[C@@H]1CCCCO[C@@H](CN(C)CC2CCCCC2)[C@@H](C)CN([C@@H](C)CO)C(=O)c2cc(NC(=O)Nc3cccc4ccccc34)ccc2O1 | 31*
COc1cccc(S(=O)(=O)N(C)C[C@H]2Oc3ncc(C#CCC(C)C)cc3C(=O)N([C@H](C)CO)C[C@H]2C)c1 | 0
C[C@@H]1CN([C@@H](C)CO)C(=O)c2cc(C#Cc3ccc(F)cc3)cnc2O[C@@H]1CN(C)CC1CCOCC1 | 0
CCC(=O)N(C)C[C@@H]1Oc2ncc(C#Cc3ccc(OC)cc3)cc2C(=O)N([C@@H](C)CO)C[C@H]1C | -2
C[C@H](CO)N1C[C@H](C)[C@H](CN(C)CC2CCOCC2)Oc2ncc(C#CCc3ccccc3)cc2C1=O | 2
CNC(=O)c1nnsc1S(=O)(=O)c1ccc(Cl)cc1 | 31*
NC1=NC[C@@H](CC2CCCCC2)N1CCc1cc(C(F)(F)F)cc(C(F)(F)F)c1 | 35*
COc1cccc(-c2cnc3c(c2)C(=O)N([C@H](C)CO)C[C@H](C)[C@H](CN(C)Cc2cccc(C(F)(F)F)c2)O3)c1 | 0
CO[C@H]1CN(C)C(=O)c2ccc(NC(=O)Nc3cccc(F)c3)cc2OC[C@@H](C)N(C)C[C@@H]1C | -2
C[C@@H]1CN([C@@H](C)CO)C(=O)c2cc(-c3ccccc3F)cnc2O[C@H]1CN(C)Cc1ccccc1F | -42
COCC(=O)N(C)C[C@H]1Oc2ncc(C#Cc3ccncc3)cc2C(=O)N([C@@H](C)CO)C[C@H]1C | -9
C[C@@H]1CN([C@@H](C)CO)C(=O)c2cc(C3=CCCCC3)cnc2O[C@H]1CN(C)Cc1cccc(F)c1 | 1
COc1cccc(-c2cnc3c(c2)C(=O)N([C@@H](C)CO)C[C@H](C)[C@H](CN(C)Cc2ccccc2)O3)c1 | -11
C[C@H](CO)N1C[C@H](C)[C@H](CN(C)CC2CC2)Oc2ncc(-c3cccc(C(=O)N(C)C)c3)cc2C1=O | 11
C[C@H]1CN([C@@H](C)CO)S(=O)(=O)c2ccc(C#CCN(C)C)cc2O[C@@H]1CN(C)Cc1ccc2c(c1)OCO2 | -104
C[C@H]1CN([C@@H](C)CO)C(=O)c2cc(C#CC3CC3)cnc2O[C@@H]1CN(C)Cc1ccncc1 | 0
C[C@@H]1CN([C@@H](C)CO)C(=O)c2cc(Br)cnc2O[C@H]1CN(C)Cc1cccc(F)c1 | 3
CCC(=O)N(C)C[C@@H]1Oc2ncc(C#Cc3ccc(OC)cc3)cc2C(=O)N([C@H](C)CO)C[C@@H]1C | -1
COCC(=O)Nc1ccc2c(c1)C(=O)N(C)[C@@H]1CC[C@@H](CC(=O)NC3CCCC3)O[C@H]1CO2 | 53*
SMILES | miR122 inh
CCC(=O)N1C[C@H](C)[C@@H](OC)CN(C)C(=O)c2ccc(NS(C)(=O)=O)cc2OC[C@H]1C | 0
C[C@H](O)C#Cc1cnc2c(c1)C(=O)N([C@H](C)CO)C[C@H](C)[C@H](CN(C)C(=O)CN(C)C)O2 | 8
C[C@@H]1CN([C@H](C)CO)C(=O)c2cc(-c3cccnc3)cnc2O[C@H]1CN(C)C(=O)Nc1ccc(F)cc1 | 6
COCC#Cc1ccc2c(c1)O[C@@H](CN(C)C(=O)C1CCCCC1)[C@H](C)CN([C@@H](C)CO)S2(=O)=O | -10
O=C(C1CC1)N(CCN(C(=O)C1CC1)c1ccccc1)c1ccccc1 | 30*
COc1ccccc1C#Cc1ccc2c(c1)O[C@H](CN(C)Cc1ccncc1)[C@@H](C)CN([C@@H](C)CO)S2(=O)=O | -1
COc1ccccc1NC(=O)N(C)C[C@H]1Oc2ncc(C#CCC(C)C)cc2C(=O)N([C@@H](C)CO)C[C@@H]1C | -6
COCC(=O)N(C)C[C@@H]1Oc2ncc(/C=C/c3ccccc3)cc2C(=O)N([C@H](C)CO)C[C@H]1C | -1
COc1ccc(CN(C)C[C@@H]2OCCCC[C@H](C)Oc3ccc(NC(=O)Nc4ccc(C(F)(F)F)cc4)cc3C(=O)N([C@H](C)CO)C[C@H]2C)cc1 | 32*
O=C(Nc1ccccc1)c1cc([N+](=O)[O-])ccc1NC1CCCCC1 | -123
O=C(NC1CCCC1)C(c1ccccc1)N(Cc1ccc2c(c1)OCO2)C(=O)Cc1cccs1 (stereo not drawn) | -90
COc1ccc(NC(=O)N(C)C[C@@H]2Oc3ncc(C4=CCCC4)cc3C(=O)N([C@@H](C)CO)C[C@H]2C)cc1 | 2
CNC[C@@H]1Oc2cc(-c3ccc(OC)cc3)ccc2S(=O)(=O)N([C@H](C)CO)C[C@H]1C | 7
CCC(=O)N1[C@H](CO)[C@H](c2ccccc2)[C@@H]1CN(CC)C(=O)c1cccc(F)c1 | -250
